# In PubChem BioAssay AID1851 (National Center for Advancing Translational Sciences (NCATS), 2009):
# “And” between values parts separate entries of the source, which are not always exact repeats. Identical values can stand only once. Among all 16,000 compounds or so, about 2,600 (16%) were called active. Not shown: some 20% with an inconclusive outcome. These entries were drawn from the full list. Values without a mark were called inactive. Calls come from the whole dose curve; as a rule, active = well fitted curve in the direction sought with a large enough effect; inconclusive = small, poorly fitted or top-dose-only effect, or effect the other way; inactive = no such curve, though single readings can be large or run the other way.
# Target: Cytochrome P450 2D6 (Homo sapiens) (UniProt P10635)
# Sequence (P10635 whole entry, looked up): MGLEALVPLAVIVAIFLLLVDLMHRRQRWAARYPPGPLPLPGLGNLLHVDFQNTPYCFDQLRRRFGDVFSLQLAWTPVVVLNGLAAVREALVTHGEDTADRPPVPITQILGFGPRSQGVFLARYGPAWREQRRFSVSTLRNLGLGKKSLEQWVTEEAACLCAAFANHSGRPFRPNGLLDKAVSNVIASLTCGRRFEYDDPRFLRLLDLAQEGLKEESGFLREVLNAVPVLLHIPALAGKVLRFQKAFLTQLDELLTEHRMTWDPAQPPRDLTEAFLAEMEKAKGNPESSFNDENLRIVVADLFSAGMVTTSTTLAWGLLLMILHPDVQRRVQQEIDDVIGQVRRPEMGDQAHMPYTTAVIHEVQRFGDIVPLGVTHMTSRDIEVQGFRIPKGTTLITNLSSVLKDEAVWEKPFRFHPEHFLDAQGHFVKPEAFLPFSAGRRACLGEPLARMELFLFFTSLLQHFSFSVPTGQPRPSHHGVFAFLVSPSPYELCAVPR
# Assay: Cytochrome panel assay with activity outcomes
# Details: recombinant CYP, pro-luciferin dealkylation, luminescence, p450-cyp2d6; series mostly up to 57.1 µM
# % is set by controls: 0 for no effect and ±100 for the full control effect.
Structure (SMILES),AC50,"activity, negative = inhibition"
Clc1cccc(Cl)c1CSc1nnc(/C=C/c2ccccc2)o1,28.2 µM (active),–
CC(=O)NCCNc1ncncc1-c1ccccc1C,inactive,–
COc1cccc(-c2ccc3ncnc(NCCc4c[nH]c5ccc(OC)cc45)c3c2)c1,2.51 µM (active),–
O=C(c1ccco1)N1CCC2(CCCN(c3ccccc3)C2)CC1,inactive,–
COC(=O)c1cccc(NC(=O)/C=C/c2cccc([N+](=O)[O-])c2)c1,inactive,–
N#C/C(=N\O)c1nc(-c2ccccc2)cs1,inactive,–
c1ccc2c(NC3CC3)nc(-c3ccoc3)nc2c1,inactive,–
CC(=O)N1CCN(C(=O)CC2OC(=O)c3ccccc32)CC1 (configuration not stated),inactive,–
CCNc1ncc2nc(-c3ccccc3)c(=O)n(CCc3ccccc3)c2n1,10 µM (active),–
COc1ccc2[nH]cc(CCNc3ncnc4ccc(-c5ccc6c(c5)OCO6)cc34)c2c1,2.51 µM (active),–
COc1ccc(Nc2ncc3c(n2)CC(c2ccc(C)cc2)CC3=O)cc1 (configuration not stated),inactive,–
O=C(NCC1CCCO1)c1nn2c(c1Cl)NC(c1ccc(F)cc1)CC2C(F)(F)F (configuration not stated),inactive,–
CCN1/C(=C/c2ccc3cccc(C)c3[n+]2CC)Sc2ccccc21,0.0708 µM (active),–
CC(=O)Nc1ccc([N+](=O)[O-])cn1,inactive,–
NC(=O)Nn1c(CCC(=O)O)ccc1-c1ccc(F)cc1,inactive,–
COc1ccc(-c2nnc(-c3cccnc3)o2)cc1,inactive,–
CCOC(=O)CC(=O)CSc1nc(-c2cccnc2)cc(C)c1C#N,inactive,–
Cc1nnc(C)n1/N=C/c1cccs1,inactive,–
CC1(C)OC(=O)NC1=O,inactive,–
COc1cc(=O)n(C)c2c(OC[C@@H](O)C(C)(C)O)cccc12,inactive,–
CO[C@]1(NC(=O)Cc2cccs2)C(=O)N2C(C(=O)O)=C(COC(N)=O)CS[C@H]21,–,0.942% [at 25.6 µM]
Cc1ccccc1C(=O)N1CCc2ccccc2C1,inactive,–
CCOC(=O)c1c(C)nc2c(c1-c1ccccc1)C(=O)CC(C)(C)C2,inactive,–
C=CCNC(=O)c1ccc(-c2nc(-c3ccc(Cl)c(Cl)c3)cs2)cc1,inactive,–
CNc1oc(C)nc1S(=O)(=O)c1ccc(C)cc1,inactive,–

Structure (SMILES),AC50,"activity, negative = inhibition"
C[C@@H](NC(=O)/C(C#N)=C/c1ccc(O)c(O)c1)c1ccccc1,inactive,–
O=S(=O)(N/N=C\c1cccn1-c1ccccc1)c1ccc2ccccc2c1,5.01 µM (active),–
COC(=O)[C@@H]1CC[C@H](C)[C@@H](c2ccc(C)cc2)N1C(=O)c1ccc(/C=N\O[C@@H](C)c2cn([C@H](CO)Cc3ccccc3)nn2)cc1,–,12.4% [at 11.4 µM] and -16.1% [at 11.4 µM]
CCCN(CCC)C(=O)[C@@H](CCC(=O)O)NC(=O)c1ccccc1,inactive,–
O=C(Nc1ccc(S(=O)(=O)N2CCCC2)cc1)c1ccc(CN2CCOCC2)cc1,5.01 µM (active),–
COc1ccc(C2C(=O)N(C3CCCCCC3)CC(=O)N2Cc2ccccc2)cc1OC (configuration not stated),inactive,–
CN1CCc2cccc3c2[C@H]1Cc1ccc(O)c(O)c1-3,12.6 µM (active),–
CCOc1ccc(-c2nn(-c3ccccc3)cc2/C=C(\C#N)S(=O)(=O)c2ccccc2)cc1C,inactive,–
Cc1noc(C)c1C(=O)N1CCC[C@@]2(CCN(Cc3cc(C(F)(F)F)cc(C(F)(F)F)c3)C2)C1,inactive,–
CC(C)NC(=O)N1CCCC2(CCN(C(=O)c3cccn3C)CC2)C1,inactive,–
C=C1CC[C@H](O)C/C1=C/C=C1\CCC[C@]2(C)[C@H]1CC[C@H]2[C@@H](C)/C=C\[C@@H](C)C(C)C,inactive,–
COc1cc(/C=C(/NC(=O)c2ccccc2)C(=O)Nc2ccccc2)c([N+](=O)[O-])cc1OC,inactive,–
c1ccc(CCc2nc(-c3ccccc3)no2)cc1,inactive,–
CC(/C=N\NC(=O)Cn1c(C)nc2ccccc21)=C\c1ccccc1,inactive,–
COc1cccc(-c2nc(N(C)C)c3ccccc3n2)c1,12.6 µM (active),–
C/C(CCC(=O)OC[C@@H]1O[C@H](C#Cc2ccccc2)C=C[C@@H]1Oc1ccc(C)cc1)=N/O[C@@H](C)CN1CCCc2nc(C)c(C)cc21,3.16 µM (active),–
C[C@H](N)C(=O)O,inactive,–
CCn1c2ccccc2c2cc(NC(=O)CSc3nnc(-c4ccc(OC)c(OC)c4)n3N)ccc21,14.1 µM (active),–
C[C@@H](O)[C@H]1C(=O)N2C(C(=O)O)=C(S[C@@H]3CN[C@H](C(=O)N(C)C)C3)[C@H](C)[C@H]12,–,4.97% [at 25.6 µM]
COc1ncc2ncc(=O)n(CCC#N)c2n1,inactive,–
COc1ccccc1/C=N/NC(=Nc1ccc(C)cc1)c1nc2ccccc2s1,inactive,–
O=C(NCC(c1cccnc1)N1CCOCC1)Nc1ccccc1 (configuration not stated),inactive,–
COc1cc(CC(=O)O)c(C(C)=O)cc1OC,inactive,–
C/C(=N\NC(=O)c1ccncc1)c1ccc2ccccc2c1O,–,-2.13% [at 11.4 µM]
O=C(CN1CCN(S(=O)(=O)c2ccc(Cl)cc2)CC1)Nc1ccc2c(c1)OCO2,2.51 µM (active),–

Structure (SMILES),AC50,"activity, negative = inhibition"
CN(CCOc1ccc(C[C@H](Nc2ccccc2C(=O)c2ccccc2)C(=O)O)cc1)c1ccccn1,0.0316 µM (active),–
CN1CCN(CC(O)c2ccccc2)CC1 (configuration not stated),inactive,–
O=C(O)CCNc1ccccc1C(=O)O,–,3.09% [at 11.4 µM]
Nc1nc(N)c2nn(-c3ccc(C(=O)O)cc3)nc2n1,–,-6.74% [at 11.4 µM]
Cc1c(NC(=O)NC(C)N2C(=O)C3C4C=CC(C4)C3C2=O)c(=O)n(-c2ccccc2)n1C (configuration not stated),inactive,–
CC(=O)NCCNc1nc(-c2ccccc2C(F)(F)F)nc2ccccc12,3.98 µM (active),–
CCCn1c(-c2ccccc2)nc2c(=O)n(C)c(=O)[nH]c21,inactive,–
CC(C)(C)c1ccc(C(=O)c2c[nH]c(C(=O)NCCCn3ccnc3)c2)cc1,5.01 µM (active),–
O=C(Nc1cccc2nsnc12)c1ccc(-c2cccc(Cl)c2)o1,inactive,–
CCOC(=O)c1cnn(-c2ccccc2)c1-n1cccc1C(=O)C(=O)Nc1ccccc1C(F)(F)F,inactive,–
CCCC/C=C/C(NC(=O)c1ccc(C(F)(F)F)cc1)c1ccccc1 (configuration not stated),inactive,–
Nc1ccc(S(=O)(=O)Nc2ccccn2)cc1,inactive,–
O=C1C2CCCN2c2ccc(S(=O)(=O)N3CCOCC3)cc2N1Cc1cccc(C(F)(F)F)c1 (configuration not stated),inactive,–
COc1ccc(O[C@H]2C=C[C@@H](c3ccccc3)O[C@H]2COC(=O)CC/C(C)=N\O[C@@H](C)c2cc(-c3c(C)cc(C)cc3C)no2)cc1,–,-7.29% [at 11.4 µM]
CCCNC(=O)OC[C@@H]1O[C@H](CCO/N=C(\C)CCN2CCc3nc(-c4ccccc4)c(-c4ccccc4)cc3C2)C=C[C@@H]1Oc1ccc(OC)cc1,–,-6.26% [at 11.4 µM]
COc1ccc(C2CC(C(F)(F)F)n3nc(C(=O)N(C)Cc4cn(C)nc4C)c(Cl)c3N2)cc1 (configuration not stated),inactive,–
CCc1cc2c(=O)c(-c3cnn(-c4ccccc4)c3)coc2c(CN2CCOCC2)c1O,inactive,–
c1ccc2c(N3CCNCC3)nc(-c3ccc4c(c3)OCO4)nc2c1,3.16 µM (active),–
Cc1ccc(C(=O)Cn2nnc3c(sc4nc5c(c(-c6ccccc6)c43)CCC5)c2=O)cc1,inactive,–
COc1ccc(C(=O)Nc2cc(C(C)=O)c(/C=C/N(C)C)oc2=O)cc1,inactive,–
COc1cc(OC)nc(NC(C)=O)n1,inactive,–
C=CCn1c(Cc2c[nH]c3ccccc23)nnc1SCC(=O)NCc1ccccc1,15.8 µM (active),–
O=C(O)C1=CCCNC1,inactive,–
COc1cc(/C=C2\SC(=S)N(Nc3ccccc3)C2=O)cc(OC)c1OC,inactive,–
C[C@H]1/C=C\CC(=O)OC[C@H](C)C(=O)N2CCC[C@@H]2C(=O)OC1,–,-8.94% [at 11.4 µM]

Structure (SMILES),AC50,"activity, negative = inhibition"
N[C@H](C(=O)O)[C@@H]1[C@@H](C(=O)O)C1(F)F,0.1 µM (active),–
Cc1sc(NC(=O)C2C3CCC(O3)C2C(=O)O)c(C(=O)OC(C)C)c1-c1ccc(Cl)cc1 (configuration not stated),inactive,–
C=CCNC(=S)N1CCN(c2ncc3c(=O)c(C(=O)O)cn(CC)c3n2)CC1,inactive,–
CCNc1ncc2nc(C)c(=O)n(CCc3ccccc3)c2n1,inactive,–
CN(C)c1ccnc(Oc2ccc(Cl)cc2)c1C#N,5.01 µM (active),–
Cn1nc(C(F)(F)F)c(/C=N/OC(=O)c2ccc(Cl)cc2)c1Cl,15.8 µM (active),–
Nc1nc2c(ncn2[C@@H]2C=C[C@@H](CO)C2)c(=O)[nH]1,–,4.55% [at 11.4 µM]
O=C(NCc1ccco1)c1ccc2c(=O)n(-c3ccccc3)c(=S)[nH]c2c1,inactive,–
Nc1ccc(Oc2ccc3nc(-c4ccccc4)c(-c4ccc([N+](=O)[O-])cc4)nc3c2)cc1,inactive,–
NS(=O)(=O)c1cc2c(cc1Cl)N[C@@H](CC1CCCC1)NS2(=O)=O,inactive,–
O=C(Nc1ccccc1)OC[C@H](CN1CCCCC1)OC(=O)Nc1ccccc1,0.398 µM (active),–
CCOc1cc(-c2noc(N)c2C#N)cc(OCC)c1OCC,inactive,–
Cc1cc(-c2cc(C)c(O)c(C(C)(C)C)c2)cc(C(C)(C)C)c1O,–,-4.06% [at 11.4 µM]
CC(C)=CCC/C(C)=C/CO/N=C1/C[C@@H](O)[C@@H](O)[C@@H]2[C@@H]3C(=O)N(Cc4ccccc4)C(=O)[C@H]3CC[C@@H]12,–,15% [at 11.4 µM]
CCn1c(-c2ccc(N(C)C)cc2)nc2ccccc21,inactive,–
CCCn1nc(Oc2nc(NCC)nc(NC(C)C)n2)ccc1=O,inactive,–
CN1CCN(c2cc(-c3ccc(N(C)C)cc3)ncn2)CC1,inactive,–
O=C(c1ccccc1)c1c[nH]c(C(=O)NCCCN2CCOCC2)c1,inactive,–
COCCn1c(=O)c(-c2cc(F)cc(F)c2)nc2cnc(Oc3ccccc3)nc21,inactive,–
Cc1ccnc(NS(=O)(=O)c2ccc(NC(=O)C3CCCNC3=O)cc2)n1 (configuration not stated),inactive,–
O=c1[nH]c(SCc2cccc([N+](=O)[O-])c2)nc2nc[nH]c12,–,10.7% [at 11.4 µM]
CCN(CC)c1cc(C)c2cc(NC(=O)CNC(C)=O)ccc2n1,inactive,–
